Assay results: PubChem BioAssay (Tox21)
Several values for one entry are separate records, joined by “and”; a condition that tells them apart may be missing. Equal values may be shown once. Results filed as inconclusive are left out. A call without a number means that no potency is given here. Activity calls are given as the source filed them. Calls come from the whole dose curve; as a rule, active = well fitted inhibition curve with a large enough effect in the repeat runs; inconclusive = weak or mixed curves, or effect the other way; inactive = no such curve, though single readings can be large or run the other way.

What follows are compounds tested against Nuclear receptor ROR-gamma (Homo sapiens) (UniProt P51449) (assay: qHTS assay to identify small molecule antagonists of the retinoid-related orphan receptor gamma (ROR-gamma) signaling pathway (AID 1159521; note: nearly all actives have a fitted effect of over 50% in size)). Settings: Tet-on RORgamma CHO cells, RORE-luciferase, 16 h; series mostly up to 92.4 µM.
Text: U.S. Tox21 Program National Center for Advancing Translational Sciences [NCATS] NIH Chemical Genomics Center [NCGC] U.S. Environmental Protection Agency [EPA] National Institutes of Environmental Health Sciences [NIEHS] National Toxicology Program [NTP] U.S. Food and Drug Administration [FDA] Tox21 Assay Overview: Nuclear steroid hormone receptors are involved in many biological processes including inflammatory responses, cell proliferation, and apoptosis. Environmental factors or compounds disrupting these nuclear receptor pathways and gene expression may promote susceptibility to immunotoxicants and autoimmune diseases. One important group of these expression factors are the retinoid-related orphan receptors. To assess compounds that may interfere with the retinoid-related orphan receptor gamma (ROR-gamma) transcription factor, a cell-based luciferase assay was used. The CHO cell-based assay utilizes a TET-inducible ROR expression factor and ROR response element-LUC reporter gene. Reporter gene activity was induced using Doxycycline Hyclate and measured after 16 hr incubation. Tet-on ROR gamma CHO cells were used to screen against the Tox21 10K compound library for ROR gamma antagonists by quantification of decreased reporter gene activity in terms of decreased luminescence.
Tox21 Assay Protocol Summary: Tet-on ROR gamma CHO cells were dispensed at 1,000 cells in 4 uL of culture medium per well into white wall/solid bottom 1536-well plates using a Multidrop Combi (Thermo Scientific, Waltham, MA) dispenser. Following incubation at 37 C and 5% CO2 for 4 hr, 23 nL of compounds dissolved in DMSO, positive controls or DMSO only were transferred by a Pintool station (Kalypsys, San Diego, CA) and after 2 hr incubation at 37 C, one ul of 1 uM (final concentration) of Doxycycline Hyclate was added to all the wells by using a Flying Reagent Dispenser (FRD) (Aurora Discovery, San Diego, CA). After 16 hr incubation at 37 C and 5% CO2, 5 uL of ONE-Glo reagent (Promega Corporation, Madison, WI) was added to each assay plate using FRD. After 30 min incubation at room temperature, luminescence was quantified on a ViewLux plate reader (Perkin Elmer, Waltham, MA).
Potency is the fitted concentration of half-maximal effect.

| SMILES | Potency |
| --- | --- |
| Cc1ccccc1Cl | inactive |
| NC(=O)NC(N)=O | inactive |
| CCCCCCCC(=O)O | inactive |
| O=C1OC(=O)c2c(Cl)c(Cl)c(Cl)c(Cl)c21 | inactive |
| CC(=O)C(C)C | inactive |
| COC(=O)CCCCC(=O)OC | inactive |
| CC(C=O)Cc1ccc(C(C)(C)C)cc1 (stereo not given) | inactive |
| O=C(O)Cc1c[nH]c2ccccc12 | inactive |
| C=CC(=O)NCOCCCC | inactive |
| CCCCCCCCO | inactive |
| COCN(COC)c1nc(N(COC)COC)nc(N(COC)COC)n1 | inactive |
| CC/C(C)=N/O | inactive |
| Cc1ccccc1C=O | inactive |
| Cc1nnc(NS(=O)(=O)c2ccc(N)cc2)s1 | inactive |
| CCCCC(CC)COC(=O)c1ccc(C(=O)OCC(CC)CCCC)cc1 (stereo not given) | inactive |
| Cc1cccc(C)c1[N+](=O)[O-] | inactive |
| O=[N+]([O-])c1cc(C(F)(F)F)ccc1Cl | inactive |
| CO[Si](CCCNCCN)(OC)OC | inactive |
| COc1cc(NC(=O)CC(C)=O)c(OC)cc1Cl | inactive |
| N#CCC(=O)O | inactive |

| SMILES | Potency |
| --- | --- |
| OCCOCCOCCOCCOCCO | inactive |
| CC[N+](CC)(CC(=O)Nc1c(C)cccc1C)Cc1ccccc1 | inactive |
| CC(=O)OC(C)(C)C1CC=C(C)CC1 (stereo not given) | inactive |
| CC(C)c1ccc(C(C)C)cc1 | inactive |
| CC(CN1c2ccccc2Sc2ccccc21)N(C)C (stereo not given) | 24.6 µM (active) and 54.5 µM (active) |
| CS(=O)(=O)c1ccc(Cl)cc1 | inactive |
| Cc1ccncc1 | inactive |
| CCCN(CCC)C(=O)SCC | inactive |
| CC(COCC(C)OC(=O)c1ccccc1)OC(=O)c1ccccc1 (stereo not given) | inactive |
| Cc1ccc(C)c(S(=O)(=O)O)c1 | inactive |
| CC(=O)OC[C@H]1O[C@@](COC(C)=O)(O[C@H]2O[C@H](COC(C)=O)[C@@H](OC(C)=O)[C@H](OC(C)=O)[C@H]2OC(C)=O)[C@@H](OC(C)=O)[C@@H]1OC(C)=O | inactive |
| CN=C(NC#N)NCCSCc1nc[nH]c1C | inactive |
| Cc1ccc(Cl)cc1 | inactive |
| CCN(CC)CCNC(=O)c1ccc(N)cc1 | inactive |
| C=C(C)CC(C)(C)C | inactive |
| C=CC(C)(C)C | inactive |
| Nc1cccc(C(F)(F)F)c1 | inactive |
| CCc1cccc(O)c1 | inactive |
| C=C1C[C@]23C[C@@]1(O)CC[C@H]2[C@@]12C=C[C@H](O)[C@@](C)(C(=O)O1)[C@H]2[C@@H]3C(=O)O | inactive |
| NC(=O)c1ncn([C@@H]2O[C@H](CO)[C@@H](O)[C@H]2O)n1 | 4.56 µM (active) and 3.76 µM (active) |
